Pf Dd2 inh – Plasmodium falciparum Dd2 growth inhibition. P. falciparum Dd2 growth, SYBR Green, 72 h. Potency, µM (titrated, usually from 28.9 µM), without a hit: at the top dose activity, negative = inhibition, most hits filed as inhibitors. actives 4.3% (n = 120,000). AID 1347417; active = well fitted inhibition curve with a large enough effect;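 also: plate controls were DMSO vehicle for no effect and reference drug for full effect; nearly all actives have a fitted effect of over 65% in size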
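Readout: SYBR Green fluorescence, 485 nm excitation, 535 nm emission, after ~16 h lysis at 37C. Before that, Dd2-infected red cells (2.5% hematocrit) grew 72 h with compound, 29 uM top final concentration.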
* marks the source's active call; other numbers are inactive results; i = inactive; [ ] = another dose, or the depositor's remark. This is one part of a sample in which hits are shown more often than they occur. Potency is read from the fitted curve at half-maximal effect.

SMILES	Pf Dd2 inh
Cn1ncc(N2CCC(CNC(=O)c3ccccc3-n3cncn3)C2)cc1=O (centres undefined)	4%
CCCCN(CCCC)S(=O)(=O)c1ccc2oc(C(=O)NCc3ccc(C)cc3)c(C)c2c1	8.9µM*
CC(=O)Nc1ccc(C2(C(=O)NCc3ccc(F)cc3F)CCCCC2)cc1	4%
COc1ccc(CNC(=O)Cc2c(C)c3cc4c(C)coc4c(C)c3oc2=O)cc1	-1%
Cc1nn(C(=O)c2ccccc2)c(C)c1Sc1ccc(Cl)cc1	11µM*
O=C1c2c(nc(CNc3ccc(OC(F)(F)F)cc3)n2Cc2ccccc2)NCCN1CCN1CCOCC1	5µM*
CNC(=O)C1(N2CCC[C@H]2C(=O)N2CCC[C@@H]2COC)CCCCC1	-25%[44.1 µM]
O=C(Nc1ccc2ncnc(N3CCCCC3)c2c1)c1c(F)cccc1Cl	i
COC(=O)c1ccccc1NC(=O)CSc1n[nH]c(C)n1	53%
Cc1c(C(C)NC(=O)C(=O)c2ccco2)cnn1-c1cccc2ccccc12 (centres undefined)	23%
CC1CCN(S(=O)(=O)C2CCS(=O)(=O)C2)CC1 (centres undefined)	-7%
O=C(NCC1Cn2cccc2CN1Cc1ccccc1)c1ccncc1 (centres undefined)	-28%
Cc1cc(Cl)ccc1-c1ccccc1C=O	-26%[44.1 µM]
N#Cc1cc2c(nc1SCC(=O)Nc1ccc(Cl)c(C(F)(F)F)c1)C1CCN2CC1	5µM*
NCc1cccc(-c2cccc(C(F)(F)F)c2)c1	11µM*
C=CCNC(=O)C[C@@H]1CCN(C(=O)Nc2cccc(C(=O)OCC)c2)C[C@@H]1CC	-1%[44.1 µM]
COc1ccc(S(=O)(=O)N2C[C@@H]3C[C@H](C2)c2ccc(-c4cccc(C(F)(F)F)c4)c(=O)n2C3)cc1	-13%
CCOCC(=O)N1CCC(N2C(=O)CCC2C(=O)NCc2ccccc2)CC1 (centres undefined)	14%
O=C(Cc1c[nH]c2ncc(-c3cccnc3)cc12)NCCc1ccccc1	i
Cc1nc(CCNC(=O)C2CNCCO2)sc1C (centres undefined)	-19%
NC(=O)C1(NC(=O)c2ccc(S(=O)(=O)N3CCCC(O)C3)cc2)CCCC1 (centres undefined)	-7%
Cn1cncc1-c1nnc([C@H]2CCN(C(=O)c3ccncc3)C2)o1	-4%[44.1 µM]
Cn1cc(S(=O)(=O)N2CCCCC2)cc1C(=O)Nc1ccc(OC(F)(F)F)cc1	11µM*
Cc1oc2c(c1C(=O)NCc1ccncc1)CN(Cc1cccc(F)c1)CC2	10µM*
O=c1[nH]c(N2CCOCC2)nc2c1CCN(Cc1ccsc1)CC2	i[5.79 µM]
SMILES	Pf Dd2 inh
O=C1COCC2(CN1Cc1c(F)cccc1Cl)CN(c1ccc(C(F)(F)F)cn1)C2	i
Cc1cc(C)c(CNC(=O)c2cc(-c3ccc(CN(C)C)cc3)cc3ncn(C)c23)c(=O)[nH]1	-18%
Cc1cccc(-n2ncc(C(=O)N3CCN(Cc4ccccc4)CC3)c2C2CCN(C(=O)OC(C)(C)C)CC2)c1	7.9µM*
OCc1cccc(-c2ccc3ncc(Nc4ccnc(N5CCOCC5)c4)n3n2)c1	i
O=C(O)C[C@@H]1CCN(C(=O)C(=O)O)C[C@@H]1CC1=NCCc2ccccc21	36%[44.1 µM]
COC(=O)CNC(=O)c1cc(-c2ccc(Cl)nc2)nc2c1cnn2C	5%
COCCN1Cc2[nH]nc(-c3ccc(OC)c(OC)c3)c2CC1=O	i
Cc1cc(C)c(CNC(=O)c2nc(-c3ccccc3C)cc3c2ccn3C(C)C)c(=O)[nH]1	-22%[44.1 µM]
Cc1nn(-c2ccccc2)c(Oc2ccccc2F)c1CCC(=O)NCc1ccco1	7.9µM*
CC(C)C(=O)Nc1ccc(C2(C(=O)N3CCN(c4ccccc4)CC3)CCCCC2)cc1	7.9µM*
COC(=O)[C@@H](Cc1cccnc1)NC(=O)[C@H]1CN(C(=O)c2cccnc2)CCN1S(=O)(=O)c1ccccc1	12%
Cc1ccc(C(C)C)c(OCC(=O)Nc2nc3c(s2)CCCC3)c1	0%
Cc1c(-c2ccccc2)c(=O)oc2c(CN3CCOCC3)c(O)ccc12	8.9µM*
COc1ccc(CCNC(=O)c2cnn(-c3ccc(F)cc3)c2C2CCN(C(=O)OC(C)(C)C)CC2)cc1OC	7.9µM*
Cn1cnc(S(=O)(=O)N2CC[C@@H]3C(=O)NCCCCCCN(Cc4ccncc4)[C@@H]3C2)c1	15%
CCOc1ccc(C(=O)c2cn(CC(=O)Nc3ccc(Cl)cc3)c3cc4c(cc3c2=O)OCO4)cc1	-9%
CCOc1ccc(-c2nc(C3CC(=O)N(c4ccc(OC)cc4)C3)no2)cc1 (centres undefined)	-26%
CCOC(=O)c1ccc(NC(=O)CC2Nc3cccc4cccc(c34)NC2=O)cc1 (centres undefined)	10µM*
CC(=O)c1ccc(NC(=O)c2ccc(-c3nc(CSc4ccccc4)c(C)o3)cc2)cc1	-24%
O=C1NC2(CCCN(C(=O)c3cccnc3)C2)COc2ccccc21 (centres undefined)	i
CCOc1ccc(-c2cc3nc(C4CCN(C(=O)OC(C)(C)C)CC4)c(C(=O)Nc4cccc(Cl)c4C)cn3n2)cc1	5µM*
CC(C)NC(=O)N1CNC(=O)C12CCN(C(=O)c1ccccc1)CC2	2%
COc1ccccc1-c1cc2c(ccn2C)c(C(=O)NCc2cnccn2)n1	i
Cn1ccnc1C(=O)N1CC(F)(F)C[C@H]1c1nc(C2CC2)no1	22%
Cc1ccc2c(n1)N(C)[C@H](CO)CCN(Cc1cccnc1)C2	-3%[44.1 µM]
SMILES	Pf Dd2 inh
C[C@@]12CO[C@@H](Cc3ccccc3)O[C@@H]1CC[C@]1(C)C2CC[C@@H](O)[C@H]1CC(=O)NCc1ccco1 (some centres undefined)	i
O[C@H]1[C@H](NCC2CCCCC2)[C@H]2CO[C@H](O2)[C@@H]1N1CCC(Cc2ccccc2)CC1	1.4µM*
COc1ccc(-c2noc([C@@H]3C[C@H](NCc4ccc(S(C)(=O)=O)cc4)CN3C)n2)cc1	-13%
COc1ccc(CCNC(=O)CCCN2C(=O)COc3ccc(C(C)=O)cc32)cc1OC	i
O=C(Cn1c(=O)oc2ccccc21)N1CCC(N2CC3CC(C2)[C@H]2CCCC(=O)N2C3)CC1 (some centres undefined)	-14%
CN(Cc1cccc(C(F)(F)F)c1)Cc1ccccc1C(F)(F)F	-3%[44.1 µM]
COCc1noc(CC2CCOC3(CCN(C(=O)NCc4ccc(OC)cc4)CC3)C2)n1 (centres undefined)	-9%
COC(=O)c1cc2sc(C)cc2n1Cc1ccccc1	-7%
CN(C)C(=O)c1nc(-c2ccc(Cl)cc2Cl)c2ccccn12	-4%
COc1ccc(CNC(=O)C[C@@H]2[C@H](O)CCC3[C@](C)(CO)[C@H](OC(=O)NC(C)C)CC[C@]32C)cc1 (some centres undefined)	-22%
O=C1NC(C(=O)N2CCN(Cc3ccc(F)cc3F)CC2)Cn2cccc21 (centres undefined)	12%
COCC1CN(C(C)=O)CC12CCN(Cc1cccc(OC)n1)CC2 (centres undefined)	-8%
COc1ccccc1C(=O)N1CC(c2nnc(-c3ccncc3)o2)C2(CCOCC2)C1 (centres undefined)	6%
CN1CCCN(C(=O)C2CCCN(Cc3ccncc3)CCC(=O)NCC2)CC1 (centres undefined)	4%
CCn1ncc(N2CCCC(CC(=O)N3CCCCCC3)C2)cc1=O (centres undefined)	-24%

Screens: PubChem, National Center for Advancing Translational Sciences (NCATS)
